From PubChem BioAssay (NCATS)
Results filed as inconclusive are left out. Activity calls are given as the source filed them. Unless noted, calls come from the whole dose curve; as a rule, active = well fitted inhibition curve with a large enough effect; inconclusive = small, poorly fitted or top-dose-only effect; inactive = flat fitted curve, though single readings scatter.

Key:
[1] = qHTS profiling for inhibitors of Plasmodium falciparum proliferation (AID 504749); note: nearly all actives have a fitted effect of over 60% in size; note: potency is the fitted concentration of half-maximal effect;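 for activity, negative = inhibition: 0% = DMSO vehicle and full inhibition = artemisinin control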; conditions: P. falciparum in erythrocytes, SYBR Green DNA, 72 h
How it was run: (§1)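 SYBR Green fluorescence (ex 485 nm, em 535 nm) reports parasite DNA after 72 h compound exposure of infected red cells at 0.3% parasitemia, 2.5% hematocrit; signal normalized to 0.29 uM artemisinin and vehicle wells.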

[2] = test system: 3D7; assay: as above; conditions: P. falciparum in erythrocytes, SYBR Green DNA, 72 h; series mostly up to 28.7 µM
How it was run: as §1

[3] = test system: 7G8; assay: as above; conditions: P. falciparum in erythrocytes, SYBR Green DNA, 72 h; series mostly up to 28.7 µM
How it was run: as §1

[4] = test system: AA1029; assay: as above; conditions: P. falciparum in erythrocytes, SYBR Green DNA, 72 h; series mostly up to 28.7 µM
How it was run: as §1

[5] = test system: AS120; assay: as above; conditions: P. falciparum in erythrocytes, SYBR Green DNA, 72 h; series mostly up to 28.7 µM
How it was run: as §1

[6] = test system: ATS189; assay: as above; conditions: P. falciparum in erythrocytes, SYBR Green DNA, 72 h; series mostly up to 28.7 µM
How it was run: as §1

[7] = test system: ATS95; assay: as above; conditions: P. falciparum in erythrocytes, SYBR Green DNA, 72 h; series mostly up to 28.7 µM
How it was run: as §1

[8] = test system: C2A; assay: as above; conditions: P. falciparum in erythrocytes, SYBR Green DNA, 72 h; series mostly up to 28.7 µM
How it was run: as §1

[9] = test system: CP185; assay: as above; conditions: P. falciparum in erythrocytes, SYBR Green DNA, 72 h; series mostly up to 28.7 µM
How it was run: as §1

[10] = test system: CP191; assay: as above; conditions: P. falciparum in erythrocytes, SYBR Green DNA, 72 h; series mostly up to 28.7 µM
How it was run: as §1

[11] = test system: CP192; assay: as above; conditions: P. falciparum in erythrocytes, SYBR Green DNA, 72 h; series mostly up to 28.7 µM
How it was run: as §1

[12] = test system: CP194; assay: as above; conditions: P. falciparum in erythrocytes, SYBR Green DNA, 72 h; series mostly up to 28.7 µM
How it was run: as §1

[13] = test system: CP201; assay: as above; conditions: P. falciparum in erythrocytes, SYBR Green DNA, 72 h; series mostly up to 28.7 µM
How it was run: as §1

[14] = test system: CP203; assay: as above; conditions: P. falciparum in erythrocytes, SYBR Green DNA, 72 h; series mostly up to 28.7 µM
How it was run: as §1

[15] = test system: CP211; assay: as above; conditions: P. falciparum in erythrocytes, SYBR Green DNA, 72 h; series mostly up to 28.7 µM
How it was run: as §1

[16] = test system: CP215; assay: as above; conditions: P. falciparum in erythrocytes, SYBR Green DNA, 72 h; series mostly up to 28.7 µM
How it was run: as §1

[17] = test system: CP217; assay: as above; conditions: P. falciparum in erythrocytes, SYBR Green DNA, 72 h; series mostly up to 28.7 µM
How it was run: as §1

[18] = test system: CP237; assay: as above; conditions: P. falciparum in erythrocytes, SYBR Green DNA, 72 h; series mostly up to 28.7 µM
How it was run: as §1

[19] = test system: CP238; assay: as above; conditions: P. falciparum in erythrocytes, SYBR Green DNA, 72 h; series mostly up to 28.7 µM
How it was run: as §1

[20] = qHTS drug screen for cell cycle checkpoint inhibitors in PARPi-resistant BRCA-mutant ovarian cancer cell lines. (AID 1963452; calls by dose curve); conditions: PEO1/OlaR viability, CellTiter-Glo luminescence, 96 h, stronger effect = lower value
How it was run: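 PEO1, PEO4 and PEO1/OlaR ovarian cancer cells, 600 per well, exposed 96 h at 37C to a dilution series. Viability read by CellTiter-Glo luminescence, normalized to DMSO and empty wells; activity summarized as Z-AUC.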

[21] = at 28.7 µM (top of the series), parasite line A
[22] = at 28.7 µM (top of the series), parasite line B
[23] = measured here: PEO1 parental Z-AUC

O=C(O)/C=C/C(O)c1ccc(Cl)cc1 (stereo unspecified)
inactive: activity, negative = inhibition [1, 21] 0.108% | activity, negative = inhibition [1, 22] 10.3% | Potency [2] | Potency [3] | Potency [4] | Potency [5] | Potency [6] | Potency [7] | Potency [8] | Potency [9] | Potency [10] | Potency [11] | Potency [12] | Potency [13] | Potency [14] | Potency [15] | Potency [16] | Potency [17] | Potency [18] | Potency [19]

N#C/C(=C\c1ccc(O)c(O)c1)C(=O)NCc1ccccc1
0.772: Z-AUC ([20]; measured here: PEO4 Z-AUC)
inactive: Z-AUC [20] 1.6
1.01: Z-AUC [20, 23]

N=c1ccn2c(n1)O[C@H]1[C@H](O)[C@@H](CO)O[C@H]12
0.152: Z-AUC ([20]; measured here: PEO4 Z-AUC)
inactive: Z-AUC [20] -1.72 | activity, negative = inhibition [1, 21] 4.44% | activity, negative = inhibition [1, 22] 4.16% | Potency [2] | Potency [3] | Potency [4] | Potency [5] | Potency [6] | Potency [7] | Potency [8] | Potency [9] | Potency [10] | Potency [11] | Potency [12] | Potency [13] | Potency [15] | Potency [16] | Potency [17] | Potency [18] | Potency [19]
-1.24: Z-AUC [20, 23]

O=C1NC(=O)/C(=C/c2ccc(-c3ccc(F)cc3O)o2)S1
-0.191: Z-AUC ([20]; measured here: PEO4 Z-AUC)
-0.562: Z-AUC [20, 23]
inactive: Z-AUC [20] -1.15

CCCCCCCCCCCC(=O)[O][Sn]([CH2]CCC)([CH2]CCC)[O]C(=O)CCCCCCCCCCC
inactive: activity, negative = inhibition [1, 21] -9.86% | activity, negative = inhibition [1, 22] -5.91% | Potency [2] | Potency [3] | Potency [4] | Potency [5] | Potency [6] | Potency [7] | Potency [8] | Potency [9] | Potency [10] | Potency [11] | Potency [12] | Potency [13] | Potency [14] | Potency [15] | Potency [16] | Potency [17] | Potency [19]
active: Potency [18] 10 µM

C=CCc1cccc(/C=N/NC(=O)CN2CCN(Cc3ccccc3)CC2)c1O
inactive: Z-AUC [20] 0.78
0.857: Z-AUC [20, 23]
0.395: Z-AUC ([20]; measured here: PEO4 Z-AUC)

O=S(=O)(c1cccc2c(I)cccc12)N1CCCNCC1
-0.682: Z-AUC ([20]; measured here: PEO4 Z-AUC)
inactive: Z-AUC [20] -0.863
-0.557: Z-AUC [20, 23]

O=C(/C=C/c1ccccc1)NCCO
inactive: activity, negative = inhibition [1, 21] 4.35% | activity, negative = inhibition [1, 22] -2.74% | Potency [2] | Potency [3] | Potency [4] | Potency [5] | Potency [6] | Potency [7] | Potency [8] | Potency [9] | Potency [10] | Potency [11] | Potency [12] | Potency [13] | Potency [15] | Potency [16] | Potency [17] | Potency [18] | Potency [19]

Cc1c(Nc2ncccc2C(=O)O)cccc1C(F)(F)F
inactive: activity, negative = inhibition ([1]; at 12.8 µM (top of the series), parasite line A) 7.85% | activity, negative = inhibition ([1]; at 12.8 µM (top of the series), parasite line B) -2.62% | Potency [2] | Potency [3] | Potency [4] | Potency [5] | Potency [6] | Potency [7] | Potency [8] | Potency [9] | Potency [10] | Potency [11] | Potency [12] | Potency [13] | Potency [15] | Potency [16] | Potency [17] | Potency [18] | Potency [19]

CC1(C)S[C@@H]2[C@H](NC(=O)[C@H](NC(=O)N3CCN(S(C)(=O)=O)C3=O)c3ccccc3)C(=O)N2[C@H]1C(=O)O
inactive: activity, negative = inhibition [1, 21] -8.81% | activity, negative = inhibition [1, 22] -7.98% | Potency [2] | Potency [3] | Potency [4] | Potency [5] | Potency [6] | Potency [7] | Potency [8] | Potency [9] | Potency [10] | Potency [11] | Potency [12] | Potency [13] | Potency [15] | Potency [16] | Potency [17] | Potency [18] | Potency [19]

Cc1ccc(O)c(-n2nc3ccccc3n2)c1
inactive: activity, negative = inhibition [1, 21] 4.17% | activity, negative = inhibition [1, 22] 15.3% | Potency [2] | Potency [3] | Potency [4] | Potency [5] | Potency [6] | Potency [7] | Potency [8] | Potency [9] | Potency [10] | Potency [11] | Potency [12] | Potency [13] | Potency [15] | Potency [16] | Potency [17] | Potency [18] | Potency [19]

Cc1[nH]cnc1CN1CCc2c(c3ccccc3n2C)C1=O
inactive: activity, negative = inhibition [1, 21] 12% | activity, negative = inhibition [1, 22] 7.41% | Potency [2] | Potency [3] | Potency [4] | Potency [5] | Potency [6] | Potency [7] | Potency [8] | Potency [9] | Potency [10] | Potency [11] | Potency [12] | Potency [13] | Potency [15] | Potency [16] | Potency [17] | Potency [18] | Potency [19]

Nc1ccc(C(=O)O)c(O)c1
inactive: activity, negative = inhibition [1, 21] 9.01% | activity, negative = inhibition [1, 22] -22.6% | Potency [2] | Potency [3] | Potency [4] | Potency [5] | Potency [6] | Potency [7] | Potency [8] | Potency [9] | Potency [10] | Potency [11] | Potency [12] | Potency [13] | Potency [15] | Potency [16] | Potency [17] | Potency [18] | Potency [19]

O=C(O)[C@H](O)[C@@H](O)[C@H](O)[C@H](O)CO
inactive: activity, negative = inhibition [1, 21] 1.4% | activity, negative = inhibition [1, 22] 5.65% | Potency [2] | Potency [3] | Potency [4] | Potency [5] | Potency [6] | Potency [7] | Potency [8] | Potency [9] | Potency [10] | Potency [11] | Potency [12] | Potency [13] | Potency [15] | Potency [16] | Potency [17] | Potency [18] | Potency [19]

CC1OC1P(=O)(O)O (stereo unspecified)
inactive: activity, negative = inhibition [1, 21] -11.9% | activity, negative = inhibition [1, 22] 1.11% | Potency [2] | Potency [3] | Potency [4] | Potency [5] | Potency [6] | Potency [7] | Potency [8] | Potency [9] | Potency [10] | Potency [11] | Potency [12] | Potency [13] | Potency [15] | Potency [16] | Potency [17] | Potency [18] | Potency [19]
